High-throughput results as filed in PubChem BioAssay.
NFkB SMM: binds human NF-kappa-B p105 on microarray | P19838 | Small molecule microarray, anti-His fluorescence binding | calls only | 17,000 compounds, 1.3% hits | AID 624139;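 active = spot fluorescence over background significantly raised, with a chance value under 7% in all four replicate spots of the compound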;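 also: probe protein is his-tagged human p50 processed subunit at 1 µg/ml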
Target sequence (P19838 1-433 limits assumed): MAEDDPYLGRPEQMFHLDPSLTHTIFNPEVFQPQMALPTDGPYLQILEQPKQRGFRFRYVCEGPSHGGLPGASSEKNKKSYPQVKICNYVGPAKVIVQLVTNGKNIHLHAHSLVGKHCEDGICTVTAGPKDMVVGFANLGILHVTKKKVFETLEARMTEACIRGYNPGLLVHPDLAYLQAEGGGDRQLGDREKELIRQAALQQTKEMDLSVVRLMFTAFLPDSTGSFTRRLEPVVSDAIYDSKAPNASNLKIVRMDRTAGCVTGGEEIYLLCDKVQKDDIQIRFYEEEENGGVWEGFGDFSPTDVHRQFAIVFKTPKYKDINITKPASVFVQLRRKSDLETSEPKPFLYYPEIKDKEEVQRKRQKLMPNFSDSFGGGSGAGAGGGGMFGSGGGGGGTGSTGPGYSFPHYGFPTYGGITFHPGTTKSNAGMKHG
STAT3 SMM: binds human STAT3 on microarray; 17,000 compounds, 0.2% hits; calls only; P40763; Small molecule microarray, His-STAT3 binding, anti-His fluorescence;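 active = compounds whose four printed spots each show fluorescence over background unusually high for their array block, chance value under 7%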
p53 PUMA act: mutant p53 pathway reactivation; AID 624151; 28,000 compounds, 1.5% hits; activation, % at 9.98 µM; SW480 PUMA-promoter luciferase; in the data active = activation above about 52%
p53 mut binder: mutant p53 (human) binding | small molecule microarray binding, anti-GST fluorescence | calls only | 17,000 compounds, 0.4% hits | AID 624136;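 active = compounds whose four printed spots each glow above background more than chance allows, each with a p-value under 7%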
Myc binder: c-Myc (human) binding. small molecule microarray, His-c-Myc binding, anti-His fluorescence. calls only. 17,000 compounds, 1.5% hits. AID 624141;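 active = spot fluorescence over background with P-value below 7% in all four replicate spots, showing protein binding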
Of the large screens only hits and unclear results are named; the others gave an inactive call. A selection: hits, their analogues and other compounds. The true share with any hit is near 2.6%.

CC(NS(=O)(=O)c1ccc(F)cc1)C(=O)Nc1ccccc1F (configuration not stated)	none (no result: NFkB SMM, STAT3 SMM, p53 mut binder, Myc binder)
O=[N+]([O-])c1ccc2nc(CSc3nc4ccccc4[nH]3)[nH]c2c1	none
CC(C)NC(=O)N(C)C[C@@H]1OCCCC[C@@H](C)Oc2ccc(NC(=O)c3ccncc3)cc2C(=O)N([C@H](C)CO)C[C@@H]1C	none
Clc1ccc2ncnc(NCc3ccc4c(c3)OCO4)c2c1	none
Cc1ccc(-c2nnc(SCc3ccccc3C#N)n2-c2ccccc2)cc1Cl	p53 PUMA act 84 (no result: NFkB SMM, STAT3 SMM, p53 mut binder, Myc binder)
CC(C)NC(=O)N(C)C[C@H]1OCCCC[C@H](C)Oc2ccc(NC(=O)c3ccncc3)cc2C(=O)N([C@@H](C)CO)C[C@@H]1C	NFkB SMM active, Myc binder active
CC(=O)OC[C@@]12C(=O)C[C@@H](C)[C@]3(C[C@@H](c4ccoc4)OC3=O)[C@H]1CC[C@H](O)[C@]21CO1	none
O=C(COc1ccccc1Cl)NCc1ccco1	none (no result: NFkB SMM, STAT3 SMM, p53 mut binder, Myc binder)
O=C(COc1cc(Cl)c(Cl)cc1Cl)NCc1ccco1	p53 PUMA act 56
Cc1cc(C(F)(F)F)nc(SCC(=O)Nc2ccc(I)cc2)c1C#N	none (no result: NFkB SMM, STAT3 SMM, p53 mut binder, Myc binder)
C/C=C(\C)C(=O)OC(C)(C)C1Cc2cc3ccc(=O)oc3cc2O1 (configuration not stated)	p53 mut binder active
O=C(COc1ccc(I)cc1)Nc1cccc(-c2nnc(-c3ccco3)o2)c1	p53 PUMA act 79 (no result: NFkB SMM, STAT3 SMM, p53 mut binder, Myc binder)
CC(C)=CCc1c(O)c(CC=C(C)C)c2c(c1O)C(=O)CC(c1ccccc1)O2 (configuration not stated)	Myc binder active
CC(=O)OC(C)(C)[C@@H]1Cc2cc3ccc(=O)oc3cc2O1	none
CCc1ccc2oc(-c3cc(NC(=O)COc4ccc(OC)cc4)ccc3Cl)nc2c1	none (no result: NFkB SMM, STAT3 SMM, p53 mut binder, Myc binder)
Cc1ccc(C2SCC(C(=O)O)N2C(=O)c2cccc(Cl)c2)cc1 (configuration not stated)	none (no result: NFkB SMM, STAT3 SMM, p53 mut binder, Myc binder)
CCOC(=O)c1ccccc1NC(=O)COc1ccccc1	none
CC1(C)Cc2nc3nc(SCC(=O)c4ccc(Br)cc4)n(-c4ccccc4)c(=O)c3cc2CO1	none (no result: NFkB SMM, STAT3 SMM, p53 mut binder, Myc binder)
Cc1ccc(C(=O)C2C(=O)C(=O)N(Cc3cccnc3)C2c2cccc(Oc3ccccc3)c2)o1 (configuration not stated)	none (no result: NFkB SMM, STAT3 SMM, p53 mut binder, Myc binder)
Cc1nc(-c2ccccc2)sc1C(=O)C1C(=O)C(=O)N(CCCN2CCOCC2)C1c1cccs1 (configuration not stated)	none (no result: NFkB SMM, STAT3 SMM, p53 mut binder, Myc binder)
C[C@@H]1CCCCO[C@H](CN(C)S(=O)(=O)c2ccccc2)[C@@H](C)CN([C@@H](C)CO)C(=O)c2cc(N(C)C)ccc2O1	NFkB SMM active
N#CCCN(CCC#N)C(=O)c1ccco1	none
CCc1ccc(OCC(=O)Nc2ccccc2C(=O)OC)c(Br)c1	p53 PUMA act 59 (no result: NFkB SMM, STAT3 SMM, p53 mut binder, Myc binder)
C[C@@H]1CN([C@H](C)CO)C(=O)Cc2cc(NS(=O)(=O)c3ccc(Cl)cc3)ccc2O[C@H]1CN(C)CC1CCCCC1	Myc binder active
CN1CCN(CCn2c(-c3ccc(Br)cc3)cn3c4ccccc4nc23)CC1	none (no result: NFkB SMM, STAT3 SMM, p53 mut binder, Myc binder)
CC(=O)c1ccc(NC(=O)CSc2nc(C)cc(C)c2C#N)cc1	p53 PUMA act 140
CCc1ccc(OCC(=O)Nc2ccc(-c3nc4ccccc4s3)c(O)c2)cc1	p53 PUMA act 123 (no result: NFkB SMM, STAT3 SMM, p53 mut binder, Myc binder)
Cc1ccc(C)c(NC(=O)C(C)N(c2ccc(C)c(C)c2)S(C)(=O)=O)c1 (configuration not stated)	none (no result: NFkB SMM, STAT3 SMM, p53 mut binder, Myc binder)
Nc1ccc(-c2cc(=O)c3cc(O)ccc3o2)cc1	none
COc1ccc(C(=O)Nc2sc3c(c2C(=O)Nc2cccc(OC)c2)CCC3)cc1	p53 PUMA act 71 (no result: NFkB SMM, STAT3 SMM, p53 mut binder, Myc binder)
COc1ccc(OCC(=O)Nc2cc(-c3nc4ccccc4s3)ccc2C)cc1	none (no result: NFkB SMM, STAT3 SMM, p53 mut binder, Myc binder)
CC(=O)c1ccc(NC(=O)CSc2nc3ccc(NC(=O)c4ccccc4Cl)cc3s2)cc1	p53 PUMA act 81 (no result: NFkB SMM, STAT3 SMM, p53 mut binder, Myc binder)
Cc1nnc(SCc2nc(N)nc(Nc3ccc4ccccc4c3)n2)s1	p53 PUMA act 97 (no result: NFkB SMM, STAT3 SMM, p53 mut binder, Myc binder)
C[C@@H]1CN([C@@H](C)CO)C(=O)Cc2cc(NS(=O)(=O)c3ccc(Cl)cc3)ccc2O[C@@H]1CN(C)C(=O)Nc1ccc(F)cc1	NFkB SMM active, Myc binder active
O=C1c2ccccc2C(=O)N1[C@@H]1CCCN(Cc2cccc(OCCO)c2)C1	none (no result: p53 PUMA act)
O=C(CCCN1C(=O)c2cccc3cccc(c23)C1=O)Nc1ccccc1[N+](=O)[O-]	none (no result: NFkB SMM, STAT3 SMM, p53 mut binder, Myc binder)
Cc1ccc(C(C)C)c(OCC(=O)Nc2cccc3ncccc23)c1	none (no result: NFkB SMM, STAT3 SMM, p53 mut binder, Myc binder)
Cc1ccccc1OCC(=O)NC(=S)Nc1ccccc1-c1nc2ccccc2s1	none (no result: NFkB SMM, STAT3 SMM, p53 mut binder, Myc binder)
CC1CC(=O)c2c(ccc3c2C(=O)c2cccc(O)c2C3O)C1 (configuration not stated)	none
C[C@@H]1O[C@@H](O[C@H]2[C@H](O[C@H]3CC[C@@]4(C)C(CC[C@]5(C)C4CC=C4C6CC(C)(C)CC[C@]6(C(=O)O[C@@H]6O[C@H](CO[C@@H]7O[C@H](CO)[C@@H](O[C@@H]8O[C@@H](C)[C@H](O)[C@@H](O)[C@H]8O)[C@H](O)[C@H]7O)[C@@H](O)[C@H](O)[C@H]6O)CC[C@]45C)[C@]3(C)CO)OC[C@H](O)[C@@H]2O)[C@H](O)[C@H](O)[C@H]1O (some centres not stated)	none
C[C@@H]1CCCCO[C@@H](CN(C)S(=O)(=O)c2ccccc2)[C@H](C)CN([C@H](C)CO)C(=O)c2cc(N(C)C)ccc2O1	none
Cc1cc(C)c(C#N)c(SCC(=O)Nc2ccc(C(N)=O)cc2)n1	p53 PUMA act 105 (no result: NFkB SMM, STAT3 SMM, p53 mut binder, Myc binder)
C[C@H](CO)N1C[C@H](C)[C@@H](CN(C)C(=O)Nc2ccc(F)cc2)Oc2ccc(NS(=O)(=O)c3ccc(Cl)cc3)cc2CC1=O	none
COc1ccc(-c2nc3ccccc3s2)cc1NC(=O)COc1ccccc1[N+](=O)[O-]	none (no result: NFkB SMM, STAT3 SMM, p53 mut binder, Myc binder)
CC(C)NC(=O)N(C)C[C@@H]1OCCCC[C@@H](C)Oc2ccc(NC(=O)c3ccccc3)cc2C(=O)N([C@@H](C)CO)C[C@@H]1C	none
Cc1ccccc1OCC(=O)Nc1cccc(NC(=O)C(C)C)c1	p53 PUMA act 62 (no result: NFkB SMM, STAT3 SMM, p53 mut binder, Myc binder)
C[C@H](CO)N1C[C@H](C)[C@@H](CN(C)S(=O)(=O)c2ccc(Cl)cc2)Oc2ccc(NC(=O)CCN3CCOCC3)cc2CC1=O	none (no result: NFkB SMM, STAT3 SMM, p53 mut binder, Myc binder)
CC(C)NC(=O)N(C)C[C@H]1OCCCC[C@H](C)Oc2ccc(NC(=O)c3ccncc3)cc2C(=O)N([C@H](C)CO)C[C@@H]1C	NFkB SMM active
O=C(COc1ccc(Br)cc1Cl)Nc1ccccc1CO	p53 PUMA act 75 (no result: NFkB SMM, STAT3 SMM, p53 mut binder, Myc binder)
C[C@@H]1O[C@@H](O[C@H]2[C@H](O[C@H]3CC[C@@]4(C)C(CC[C@]5(C)C4C=C[C@]46OC[C@@]7(CCC(C)(C)C[C@H]74)[C@@H](O)C[C@]65C)[C@]3(C)CO)O[C@H](CO)[C@@H](O)[C@@H]2O[C@@H]2O[C@H](CO)[C@@H](O[C@@H]3O[C@@H](C)[C@H](O)[C@@H](O)[C@H]3O)[C@H](O)[C@H]2O)[C@H](O)[C@H](O)[C@H]1O (some centres not stated)	NFkB SMM active, Myc binder active
C=CCOC(=O)[C@H]1[C@@H]2C(=O)O[C@@H](c3ccccc3)[C@@H](c3ccccc3)N2[C@@H](c2ccc(OCCOC(=O)[C@@H]3C[C@@H]4C(=O)N[C@@H](CC(C)C)C(=O)N4[C@@H]3c3cccc(OCCO)c3)cc2)[C@]12C(=O)Nc1ccc(I)cc12	NFkB SMM active, p53 mut binder active (no result: p53 PUMA act)
CC(C)(C)c1cc(-c2csc(-c3ccno3)n2)cc(C(C)(C)C)c1O	none (no result: NFkB SMM, STAT3 SMM, p53 mut binder, Myc binder)
Cc1ccccc1OCC(=O)Nc1cccc(-c2nc3ccccc3s2)c1	p53 PUMA act 79
Cc1csc2c(SCC(O)C(F)(F)F)ncnc12 (configuration not stated)	p53 PUMA act 56 (no result: NFkB SMM, STAT3 SMM, p53 mut binder, Myc binder)
C[C@]12C[C@H](O)C3C(CC[C@@H]4C[C@H](O)CC[C@]34C)C1CC[C@@H]2C(=O)CO (some centres not stated)	none
Cc1occc1-c1nnc2sc(-c3ccc(-c4ccccc4[N+](=O)[O-])o3)nn12	p53 PUMA act inconclusive, p53 mut binder active
COc1ccccc1NC(=O)COc1ccc(Cl)cc1CO	p53 PUMA act 63
COc1ccc(NC(=O)CNC(=O)c2ccc(C(C)(C)C)cc2)cc1	none (no result: NFkB SMM, STAT3 SMM, p53 mut binder, Myc binder)
CNC[C@@H]1Oc2ccc(NS(=O)(=O)c3cn(C)cn3)cc2CC(=O)N([C@H](C)CO)C[C@@H]1C	NFkB SMM active
CC(C)(C)NS(=O)(=O)c1ccc(OCC(=O)N2CCOCC2)cc1	none
Cc1cc(C)c(NC(=O)CSc2nc3ccc(NC(=O)c4ccccc4C)cc3s2)c(C)c1	none (no result: NFkB SMM, STAT3 SMM, p53 mut binder, Myc binder)
CC(=O)c1cccc(-n2c(CCC(=O)O)ccc2-c2ccc(Br)cc2)c1	none (no result: NFkB SMM, STAT3 SMM, p53 mut binder, Myc binder)
